# Test results reported in PubChem BioAssay.
# Activity calls are given as the source filed them. Unless noted, how the calls were made is not given here.
# What was measured:
# [1] = A549 cell viability effects, profiling panel, calcein-AM fluorescence, 48 h, basal (AID 1162); conditions: higher = more signal; further: test concentration not given here
# [2] = adipocyte viability effects, profiling panel, cell-based, 3T3-L1 adipocytes, calcein-AM fluorescence, 48 h, basal (AID 1163); conditions: 3T3-L1 adipocytes viability, higher = more signal; further: test concentration not given here
# [3] = HepG2 cell viability effects, profiling panel, calcein-AM fluorescence, 48 h, basal (AID 1164); conditions: higher = more signal; further: test concentration not given here
# [4] = MM1S cell viability effects, profiling panel, calcein-AM fluorescence, 48 h, basal (AID 1165); conditions: higher = more signal;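 further: viability of MM1S multiple myeloma cells under basal unstimulated conditions; test concentration not given here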
# [5] = basal RPMI8226 viability, no added stimulus, profiling panel, cell-based, calcein-AM fluorescence, 48 h, PK04 Diversity Set (AID 1166); conditions: RPMI8226 myeloma viability, higher = more signal;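 further: cells grown under basal conditions without added stimulus; test concentration not given here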
# [6] = basal HepG2 mitochondrial membrane potential changes, profiling panel, cell-based, JC-1 fluorescence, 24 h, 100 nL compound (AID 1167); conditions: higher = more signal; further: test concentration not given here
# [7] = basal 3T3-L1 adipocyte mitochondrial potential changes, profiling panel, cell-based, JC-1 fluorescence, 3T3-L1 adipocytes, 24 h, 100 nL compound (AID 1168); conditions: JC-1 mitochondrial fluorescence, higher = more signal, called active from +8 up or from −8 down; further: test concentration not given here
# [8] = basal RPMI8226 mitochondrial membrane potential changes, profiling panel, cell-based, JC-1 fluorescence, 24 h, 100 nL compound (AID 1169); conditions: RPMI8226 myeloma, JC-1 mitochondrial potential fluorescence, higher = more signal; further: test concentration not given here
# [9] = basal MM1S mitochondrial membrane potential changes, profiling panel, cell-based, JC-1 fluorescence, 24 h, 100 nL compound (AID 1170); conditions: higher = more signal; further: test concentration not given here
# [10] = A549 lung cancer cell viability effects, profiling panel, resazurin fluorescence, 24 h, PK04 Diversity Set (AID 1171); conditions: higher = more signal, called active from +8 up or from −8 down; further: test concentration not given here
# [11] = HepG2 liver cancer cell viability effects, profiling panel, resazurin fluorescence, 24 h, PK04 Diversity Set (AID 1172); conditions: higher = more signal; further: test concentration not given here
# [12] = basal S. cerevisiae growth modulation, no modifier, primary screen, OD600, strain BY4716, 24 h, basal condition (AID 1173); conditions: OD600, 24 h, higher = more signal, called active from +8 up or from −8 down
# [13] = MM1S myeloma cell viability, profiling panel, resazurin fluorescence, basal, 24 h, PK04 Diversity Set (AID 1174); conditions: higher = more signal, called active from +8 up or from −8 down;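 further: MM1S multiple myeloma cell line; test concentration not given here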
# [14] = molecular target: Dihydroorotate dehydrogenase (quinone), mitochondrial (Plasmodium falciparum (isolate 3D7)) (UniProt Q08210); assay: PfDHODH enzyme inhibitors, primary screen, biochemical, C-terminal His tag, absorbance 600 nm (AID 1175); conditions: DCIP absorbance 600 nm, higher = more signal, called active from +8 up or from −8 down;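 further: recombinant parasite enzyme with a five histidine tag at its C terminus; test concentration not given here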
# [15] = P. aeruginosa biofilm formation inhibitors, primary screen, strain PAO1, LB-PBS medium, absorbance 600 nm (AID 1176); further: test concentration not given here; conditions: P. aeruginosa PAO1 growth/biofilm, A600, 12 h; higher = more signal
# [16] = S. cerevisiae RM11-1a growth modifiers, primary screen, strain RM11-1a, OD600, basal, 24 h (AID 1177); conditions: OD600, 24 h, higher = more signal, called active from +8 up or from −8 down;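 further: cultures grown under basal conditions with no added stressor; test concentration not given here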
# [17] = E. coli acrAB mutant growth effects, primary screen, E. coli filamentation inducers, strain DRC39, OD650, 24 h (AID 1178); conditions: higher = more signal, called active from +8 up or from −8 down;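 further: growth measured as culture turbidity by optical density at 650 nm; test concentration not given here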
# [18] = E. coli acrAB mutant growth effects, primary screen, E. coli filamentation inducers, strain DRC39, OD650, 48 h (AID 1179);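 further: screen aims at cell division blockers that make cells filament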; conditions: E. coli DRC39 delta-acrAB growth, higher = more signal, called active from +8 up or from −8 down
# [19] = RPMI8226 myeloma cell viability, profiling panel, resazurin fluorescence, basal, 24 h, PK04 Diversity Set (AID 1180); conditions: higher = more signal;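 further: RPMI8826 multiple myeloma cell line at 5000 cells per well; test concentration not given here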
# [20] = molecular target: E3 ubiquitin-protein ligase XIAP (Homo sapiens) (UniProt P98170); assay: XIAP binders, primary screen, biophysical, small-molecule microarray, fluorescence 635 nm (AID 1181); conditions: small-molecule microarray binding, higher = more signal;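 further: score merges 667 nm emission and signal to noise over triplicate slides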
# Sequence of E3 ubiquitin-protein ligase XIAP (Homo sapiens) (P98170 whole entry, looked up): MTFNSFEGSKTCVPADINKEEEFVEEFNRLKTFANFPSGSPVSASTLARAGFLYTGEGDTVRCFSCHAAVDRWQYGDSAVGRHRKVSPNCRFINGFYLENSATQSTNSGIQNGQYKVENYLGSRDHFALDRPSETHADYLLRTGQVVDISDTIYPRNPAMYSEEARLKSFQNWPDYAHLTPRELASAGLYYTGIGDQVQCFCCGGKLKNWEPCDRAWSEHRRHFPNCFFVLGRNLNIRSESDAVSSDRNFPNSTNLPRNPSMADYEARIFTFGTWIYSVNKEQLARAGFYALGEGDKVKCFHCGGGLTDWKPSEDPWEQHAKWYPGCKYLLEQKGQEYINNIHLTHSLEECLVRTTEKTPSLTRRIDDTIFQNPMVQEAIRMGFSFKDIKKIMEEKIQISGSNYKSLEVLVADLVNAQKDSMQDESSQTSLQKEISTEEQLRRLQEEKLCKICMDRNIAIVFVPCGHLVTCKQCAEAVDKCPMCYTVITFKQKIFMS
# Sequence of Dihydroorotate dehydrogenase (quinone), mitochondrial (Plasmodium falciparum (isolate 3D7)) (Q08210 whole entry, looked up): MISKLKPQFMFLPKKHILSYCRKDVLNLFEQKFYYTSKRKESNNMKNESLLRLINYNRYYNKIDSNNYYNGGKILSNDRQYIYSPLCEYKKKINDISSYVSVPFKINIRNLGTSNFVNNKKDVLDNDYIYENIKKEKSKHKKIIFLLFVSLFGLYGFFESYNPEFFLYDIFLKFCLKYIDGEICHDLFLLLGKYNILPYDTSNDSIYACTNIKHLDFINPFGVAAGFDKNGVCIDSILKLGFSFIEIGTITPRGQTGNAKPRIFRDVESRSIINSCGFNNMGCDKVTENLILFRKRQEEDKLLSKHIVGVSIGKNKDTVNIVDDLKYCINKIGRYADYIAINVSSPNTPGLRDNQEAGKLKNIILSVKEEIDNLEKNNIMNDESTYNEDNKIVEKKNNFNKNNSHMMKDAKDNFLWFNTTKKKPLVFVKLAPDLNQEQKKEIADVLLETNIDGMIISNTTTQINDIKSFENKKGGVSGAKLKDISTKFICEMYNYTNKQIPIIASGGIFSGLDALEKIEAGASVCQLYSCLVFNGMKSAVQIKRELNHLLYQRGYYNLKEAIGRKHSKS
Structure (SMILES),z-score [1],z-score [2],z-score [3],z-score [4],z-score [5],z-score [6],z-score [7],z-score [8],z-score [9],z-score [10],z-score [11],z-score [12],z-score [13],composite z-score [14],z-score [15],z-score [16],z-score [17],z-score [18],z-score [19],composite z-score [20]
COc1cc2c(cc1O)C(C1CC1)N(Cc1cc3c(cc1Br)OCO3)CC2 (stereo not given),-3.4,-0.204,-3.79,-3.15,-4.48,-1.85,-0.457 (inactive),-0.472,-2.08,-4.06 (inactive),-1.94,-2.67 (inactive),-3.63 (inactive),-1.55 (inactive),0.571 (inactive),0.698 (inactive),-1.2 (inactive),-1.71 (inactive),-3.52,0.0761
CN(C)CCCNC(=O)[C@@]1(c2ccc([N+](=O)[O-])cc2)CC(=O)N(C2CCCCC2)[C@@H]1c1ccc(CO)cc1,0.259,-0.272,0.23,-0.432,-1.43,0.259,0.255 (inactive),0.956,-0.435,0.497 (inactive),-0.252,-1.59 (inactive),-0.0665 (inactive),0.456 (inactive),-0.177 (inactive),-0.0078 (inactive),0.328 (inactive),-0.16 (inactive),-0.155,-0.0073
C=C(CCCC)C(=O)CC[C@@H](OC(=O)c1cccnc1)c1ccc(CO)o1,0.274,0.149,0.909,-0.238,-0.156,-1.35,-0.123 (inactive),0.736,-0.0347,-0.192 (inactive),0.154,-0.594 (inactive),-0.16 (inactive),-1.05 (inactive),0.555 (inactive),0.0671 (inactive),0.186 (inactive),-0.0608 (inactive),0.0739,0.0256
COc1cc(OC)c(C(O)C2C=CC3C(=O)NC(=O)C3N2Nc2ccc(Cl)cc2Cl)cc1Br (stereo not given),-1.52,0.0779,-2.49,-3.42,-3.97,-2.87,-0.82 (inactive),-1.09,-1.27,-2.56 (inactive),-3.99,-14.7 (active),-2.48 (inactive),-0.0023 (inactive),0.338 (inactive),0.695 (inactive),-0.0795 (inactive),-1.06 (inactive),-2.27,0.367
O=C1OCCC/C=C\[C@H]2OC34C=CCN(Cn5nnc6ccccc65)C(=O)[C@H]3N(CCCCCCO)C(=O)[C@@H]4C12 (stereo not given in full),1.06,0.469,1.42,1.8,-0.0474,0.733,0.932 (inactive),-0.263,-1.14,0.818 (inactive),1.14,-1.45 (inactive),0.651 (inactive),-0.332 (inactive),1.07 (inactive),-1.16 (inactive),1.09 (inactive),1.18 (inactive),0.598,-0.203
CCCCCCC#C[Si](O[C@H](c1ccccc1)c1cn([C@H](CO)Cc2ccccc2)nn1)(C(C)C)C(C)C,1.77,-0.121,-0.407,-0.178,-0.542,0.338,-0.94 (inactive),-0.229,-1.75,0.419 (inactive),1.13,-1.93 (inactive),0.389 (inactive),-3.69 (inactive),0.395 (inactive),-0.297 (inactive),0.953 (inactive),1.57 (inactive),0.881,-0.157
CC(=O)NCCCC[C@@H]1NC(=O)[C@@H]2C[C@H](C(=O)NCCCCCCNC(=O)CS)[C@H](c3cccc(OCCO)c3)N2C1=O,0.0596,-0.834,0.282,0.211,0.132,-0.387,0.0104 (inactive),-0.811,-0.333,-0.435 (inactive),-0.396,0.174 (inactive),-0.449 (inactive),-0.424 (inactive),0.752 (inactive),-0.407 (inactive),0.293 (inactive),0.367 (inactive),-1.05,-0.0791
CC(C)(C)OC(=O)CC[C@]1(C(=O)O)N=C(c2ccc(OCCCO)cc2)O[C@H]1c1ccccc1N=[N+]=[N-],0.559,-0.598,0.331,-0.128,-0.24,-2.45,0.328 (inactive),-0.506,-0.589,0.0553 (inactive),0.144,-0.278 (inactive),-1.32 (inactive),-0.533 (inactive),0.286 (inactive),-0.715 (inactive),0.0508 (inactive),0.49 (inactive),0.056,0.0989
[N-]=[N+]=NCc1ccccc1C[C@]1(C(=O)N2CCOCC2)N=C(c2ccc(OCCCO)cc2)O[C@H]1c1ccccc1N=[N+]=[N-],-1.37,1.97,-0.956,-1.28,-3.42,0.665,-0.817 (inactive),-1.1,-1.47,-0.678 (inactive),0.168,-1.05 (inactive),-1.21 (inactive),0.152 (inactive),-0.357 (inactive),-0.405 (inactive),1.14 (inactive),0.957 (inactive),-1.61,-0.113
